Test results taken from ChEMBL document CHEMBL4513216, “Probing the Open Global Health Chemical Diversity Library for Multistage-Active Starting Points for Next-Generation Antimalarials” (ACS Infect Dis, 2020).
Out of some 69,000 compounds screened, about 8,600 (12%) showed an effect of 50% or more. The list comes from a sample in which strong results are over-represented; it also holds similar structures and randomly drawn compounds.

What follows are compounds tested on Plasmodium berghei (assay: Screen against P. berghei liver stage (PbLuc), transformed with Luciferase, at 10uM). Settings: tested at 10 uM.
Type: functional, HepG2

Compound | INHIBITION [%]
C=Cn1ncc(CN2C[C@@H]3CCCN3C[C@@H]2Cc2ccccc2)c1C | 50
O=C(c1ccccn1)N1C[C@H]2CC[C@@H](C1)N(C(=O)CCC1CCCC1)C2 | -36.6
CC(C)CC(NC(=O)c1cccs1)c1nc2cccnc2n1C (centres undefined) | -11.4
O=C(NCc1ccccc1Cn1cncn1)C1CCCCC1 | 30.6
CN1CC(=O)N(c2ccsc2)CC12CCN(C(=O)N1CCCC1)C2 (centres undefined) | -5.05
O=c1cccnn1CC1CN(c2ncc(F)cn2)Cc2nccn2C1 (centres undefined) | -3.33
Cc1cnn(CC2CCCN2C(=O)c2sccc2-n2cnnn2)c1 (centres undefined) | -29.1
Fc1ccc(OC2CCN(CCn3cncn3)CC2)cc1 | -5.69
COc1ccc(CN(C)[C@@H]2CN(C(=O)c3cccnc3)C[C@H]2O)cc1 | 52
CCc1nnc2n1CCN(C(=O)c1cc3ccc(C)cc3[nH]1)C2 | 23.7
COc1ccc(CN2C[C@H]3C[C@H](CN(C)C)O[C@H]3C2)cc1 | 28.4
O=C(NCc1ccccc1)N1C[C@@H]2C[C@H](C(=O)N3CCCC3)[C@H](C1)O2 | 15.3
Cc1nc(C2CCNCC2)cc(N2CCOc3ccccc3C2)n1 | -55.1
O=C(O)[C@@H]1CN(C(=O)CSCC2CC2)C[C@H]1c1ccccn1 | -87
CN1CCC2(CCCN(C(=O)c3cncn3C)C2)CC1 | 29
CN(C)C(=O)Cn1cc(C(=O)NCCc2ccc(C(F)(F)F)cc2)nn1 | -25.9
COc1ccnc(N2C[C@@H](NS(=O)(=O)N(C)C)[C@H](C(C)C)C2)n1 | -15.6
Fc1ccccc1Sc1ccccc1CNC1=NCCN1 | 75.7
Cc1noc([C@]23COC[C@H]2CN(C(=O)CN(C)C)C3)n1 | 46.6
Cc1cnn(C2CCCN(C(=O)c3cc[nH]n3)C2)c1 (centres undefined) | 64.6
COc1ccc2nc(CNC(=O)C3CC4(CCNCC4)CN3C)[nH]c2c1 (centres undefined) | 18.6
Cn1c(CN2CCN(CC3CCCO3)CC2)nc2ccccc21 (centres undefined) | 27.6
CCOc1cccc(C(=O)N2CCC3(CC2)[C@H](O)C[C@@H]3OC)c1 | -55.1
Cc1cccc(C(=O)N2CCN(CCC(C)C)CC2)n1 | 50.3
CC(CNC1CCN(Cc2ccncc2)CC1)c1ccc(F)cc1F (centres undefined) | -0.275
CCN(CC)C(=O)CSc1nc2nc(C)ccc2o1 | -4.76
CC(C)NC(=O)[C@@]12CCO[C@@H]1CCN(Cc1ccc3c(c1)OCO3)C2 | 33.5
NC(=O)N1CCCN(CC(=O)NCCc2c(F)cccc2F)CC1 | -52.1
CSC(C)CCN1CCC(n2cc(C3CCCCC3)nn2)CC1 (centres undefined) | 67.7
